The source of these data is PubChem BioAssay AID1490 (National Center for Advancing Translational Sciences (NCATS), 2009).

The structures appear in SMILES notation. “And” between values parts separate entries of the source, which are not always exact repeats. Equal entries are not always repeated. Among all 310,000 compounds or so, about 11,000 (3.5%) were called active. Inconclusive results (about 4%) are left out. Calls come from the whole dose curve; as a rule, active = well fitted inhibition curve with a large enough effect; inconclusive = small, poorly fitted or top-dose-only effect, or another doubt; inactive = no such curve, though single readings can be large or run the other way. The full list was thinned out, with actives kept by preference.
Potency is the fitted concentration of half-maximal effect.

The assay has as its target 4'-phosphopantetheinyl transferase ffp (Bacillus subtilis) (UniProt Q9F4F7). As to the kind of experiment: qHTS Assay for Inhibitors of Bacillus subtilis Sfp phosphopantetheinyl transferase (PPTase).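 For largest response in the series, negative = inhibition: 0% = enzyme reaction without inhibitor and -100% = no enzyme wells.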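 Note: the enzyme is Sfp with the accession as filed and its product quenches rhodamine fluorescence.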 Conditions: Biochemical Sfp PPTase activity. The essentials:
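After 15 min at room temperature with compound, 15 nM Sfp received 5 uM rhodamine-CoA plus 12.5 uM BHQ-2-ybbR (50 mM Hepes pH 7.6, 10 mM MgCl2). Rate came from the fluorescence difference over 30 min, ex 525/em 598 nm.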
(qHTS replaces the single test concentration by a dilution series.)
Consider `O=C(NCCNc1ccc([N+](=O)[O-])cc1Cl)c1ccccc1F`, for which the largest response in the series, negative = inhibition is 13.9% (inactive). Regarding `Cc1cccc(NC(=O)NC(=S)NC(=O)c2ccccc2)c1`, the largest response in the series, negative = inhibition was 18.4% (inactive).

Regarding `CC(=O)N(C1=C(Cl)C(=O)c2ccccc2C1=O)c1ccc(C(=O)O)cc1`, the Potency was 1 µM (active).

With `CC(OC(=O)c1ccc2noc(-c3ccccc3)c2c1)C(N)=O` (stereo not drawn), the largest response in the series, negative = inhibition was 9.21% (inactive). The same measure, in the same setting: to `CCCn1c(SCC(N)=O)nnc1C(C)C` belongs 10.5% (inactive); to `COc1ccc(CCCOC(Cn2ccnc2)c2ccc(OC)cc2)cc1` (stereo not drawn), 10.3% (inactive) and -14.1% (inactive).

Take `CC(C)C[C@H]1CN=C(Nc2ccccc2)N1CC1CCCCC1`: the largest response in the series, negative = inhibition is 6.04% (inactive). On the same count and under the same terms, in the case of `CC(C)[C@H](NC(=O)N1CCn2c1nc1ccccc12)C(=O)NCc1ccc2c(c1)OCO2` it was 20.1% (inactive).

As to `Cc1ccc2c(c1)N(CC(=O)N1CCCC(C)C1)C(=O)CO2` (stereo not drawn), the largest response in the series, negative = inhibition was 5.13% (inactive). Same read-out and setting: to `CCn1c(SCC(=O)c2ccc(Cl)s2)nnc1-c1cccs1` belongs -7.42% (inactive); to `Cc1ccc(C(=O)CSc2nnc(Cn3nnc4ccccc43)n2C)cc1`, 4% (inactive); to `CCCc1cc(-c2n[nH]c(=S)n2CC)c2ccccc2n1`, -1.53% (inactive).

For `C/C=C\C=C\C(=O)N1CC2(CC(c3cccc(NC(=O)/C(C)=C\C)c3)=NO2)C[C@H]1C(N)=O` (stereo partly drawn), the Potency was 15.8 µM (active). As to `CCCOC(=O)Nc1sc2c(c1C(=O)OCC)CCC2`, the Potency is 14.1 µM (active).

Turning to `COCCNC(=S)Nc1cc(S(=O)(=O)N2CCOCC2)ccc1N1CCCCC1`, the Potency is 1 µM (active). `Cc1ccc(CNC(=O)Cn2cnc(S(=O)(=O)N3CCCCC3)c2)o1`: the largest response in the series, negative = inhibition is 14.3% (inactive). For the molecule `COc1ccc(N(Cc2cc3ccc(C)cc3[nH]c2=O)S(=O)(=O)c2ccccc2)cc1`, the largest response in the series, negative = inhibition was 6.39% (inactive). The same measure, in the same setting: in the case of `O=C(NC1CCCCC1)C1CCC(CNS(=O)(=O)c2ccccc2)CC1` (stereo not drawn) it was -16.9% (inactive); in that of `CCOc1cc(N2CCOCC2)c(OCC)cc1NC(=O)COc1cccc2cccnc12`, 1.6% (inactive).

Turning to `O=C(Nc1ccccc1)c1nnsc1S(=O)(=O)c1ccc(Cl)cc1`, the Potency was 11.2 µM (active). Take `O=C(CN1C(=O)c2ccccc2C1=O)NCc1ccc(C(=O)O)cc1`: the largest response in the series, negative = inhibition was 9.6% (inactive). Same read-out and setting: to `c1coc(CNc2ncnc3ccccc23)c1` belongs 8.96% (inactive).

Take `CCCCC[C@H](O)/C=C/[C@@H]1[C@@H](CC(=O)CCC(=O)O)[C@@H](O)C[C@H]1O`: the largest response in the series, negative = inhibition is -8.37% (inactive).

Take `Cc1ccc(NS(=O)(=O)c2ccc3c(c2)oc(=O)n3C)c(C)c1`: the largest response in the series, negative = inhibition is 5.37% (inactive).

As to `CCC(CC)c1nnc(NC(=O)/C=C/c2ccco2)s1`, the Potency is 56.2 µM (active).

`NC(=O)C[C@@H]1NC(=O)CNC(=O)c2cc([N+](=O)[O-])cc(I)c2NCCC(C(N)=O)NC1=O` (stereo partly drawn): the largest response in the series, negative = inhibition was -12.4% (inactive). Still for that read-out and setting: in the case of `CCOC(=O)c1ccc(N2C(=O)CC(N(C)Cc3ccccc3)C2=O)cc1` (stereo not drawn) it was 16.2% (inactive); in that of `Cc1ccc(CNC(=O)C(=O)c2cn(CC(=O)N3CCOCC3)c3ccccc23)cc1`, 6.58% (inactive); in that of `Fc1ccc(COc2ccc(-c3nnco3)cc2)cc1`, 12.8% (inactive). Same read-out and setting: to `Cc1ccc(NC2CCCN(C(=O)CCc3cn[nH]c3)C2)cc1C` (stereo not drawn) belongs 7.06% (inactive); to `O=C(NCc1ccc(Cl)cc1)c1cc(=O)nc2sc(-c3ccccc3)nn12`, 1.8% (inactive); to `FC(F)(F)Oc1ccc(NC(=S)NCc2ccccc2)cc1`, 7.74% (inactive). For `CC(C)C[C@@H](COc1ccccc1)N1CCN(CC(C)C)CCC1=O`, the largest response in the series, negative = inhibition is 3.76% (inactive). Take `CC(C)(C)C(=O)NC1CC2CCCC(C1)N2C(=O)Nc1ccccc1F` (stereo not drawn): the largest response in the series, negative = inhibition was 15.8% (inactive). On the same count and under the same terms, in the case of `O=C(N/N=C/c1c[nH]c2ccccc12)c1ccccc1O` it was 16.9% (inactive); in that of `CCOc1ccc(N(CC(=O)Nc2cccc(OC)c2)S(C)(=O)=O)cc1`, 21.6% (inactive); in that of `O=C(NC1CCCC1)c1cc(-c2ccccc2)on1`, 11.2% (inactive). The same measure, in the same setting: to `COc1cccc(Cn2cc(/C=N/NC(=O)c3cc(O)cc(O)c3)c3ccccc32)c1` belongs -18.5% (inactive); to `Cc1ccc(-c2ccc(=O)n(Cc3ccc(F)cc3Cl)n2)cc1`, -21.9% (inactive). Still for that read-out and setting: to `C=CCn1c(C)cc(C(=O)CN2C(=O)c3ccccc3C2=O)c1C` belongs 1.15% (inactive).

Regarding `CCCc1nnc(NC(=O)CN2C(=O)c3ccccc3S2(=O)=O)s1`, the Potency is 22.4 µM (active). In the case of `O=C(c1ccc(Cn2cc([N+](=O)[O-])cn2)o1)N1CCCC1`, the largest response in the series, negative = inhibition was 5.1% (inactive). Consider `CS(=O)(=O)c1ccccc1C(=O)Nc1ccc2sccc2c1`, for which the largest response in the series, negative = inhibition is 8.96% (inactive). For the molecule `CCC(C)[C@H]1COCCS(=O)(=O)N1Cc1ccc(C)cc1` (stereo partly drawn), the largest response in the series, negative = inhibition was 13.1% (inactive). Still for that read-out and setting: to `COc1ccc(C(=O)Nc2ccc(NC(=O)C(C)C)nc2)cc1` belongs 27.7% (inactive); to `COc1cc(C(C(=O)NC2CCCC2)N(Cc2ccccc2)C(=O)c2snc(C(N)=O)c2N)ccc1O` (stereo not drawn), 4.51% (inactive).

`Cc1ccc(NC(=O)c2c(NC(=O)CCC(=O)O)sc3c2CCCCC3)cc1`: the Potency is 11.2 µM (active). Turning to `O=C(CN1CCN(c2ccccc2)CC1)Nc1ccc(F)cc1`, the largest response in the series, negative = inhibition was 7.85% (inactive). On the same count and under the same terms, in the case of `COc1ccc(OC)c(C(c2nnnn2C(C)(C)C)N2CCc3ccccc3C2)c1` (stereo not drawn) it was 6.02% (inactive). With `Nc1ccc2nc3c(=O)[nH]c(=S)[nH]c3nc2c1`, the Potency is 8.91 µM (active).

Regarding `Cc1ccc2nc3c(cc(C(=O)NCCc4ccccc4)c(=N)n3CC3CCCO3)c(=O)n2c1` (stereo not drawn), the largest response in the series, negative = inhibition is 21.3% (inactive). On to `COCCNC(=O)c1ccc2c(c1)ncn2-c1ccc(C)c(Cl)c1`, for which the largest response in the series, negative = inhibition was 6.27% (inactive). On to `CCOC(=O)c1c(NC(=S)Nc2ccccc2C)sc2c1CCC2`, for which the largest response in the series, negative = inhibition is -14.6% (inactive).

Consider `Cc1ccc(C(=O)c2c(NC(=O)c3ccccc3)sc(C)c2C)cc1`, for which the Potency is 28.2 µM (active). Regarding `Cc1ccc(S(=O)(=O)C(C#N)c2nc3ccccc3nc2N2CCCC2)cc1C` (stereo not drawn), the Potency was 50.1 µM (active). For the molecule `Cc1ccc(NC(=O)c2cc(-c3ccc(C)o3)nc3ccccc23)nc1`, the Potency is 10 µM (active).

On to `Cc1ccc(C2C3=C(Nc4[nH]n(-c5ccccc5)c(=O)c42)c2ccccc2C3=O)cc1` (stereo not drawn), for which the largest response in the series, negative = inhibition was -4.89% (inactive). Same read-out and setting: in the case of `O=C(c1ccc(Br)o1)N1CCN(CCOc2ccccc2)CC1` it was 15.3% (inactive).
